OPRM1-OPRD1 inv: inverse agonists of MOR-DOR heterodimerization, primary screen, cell-based, luminescence | cell-based MOR-DOR heterodimer luminescence, inverse agonism | 0.21% of 340,000 active | inhibition, % at 9.3 µM | Mu-type opioid receptor (Homo sapiens) + Delta-type opioid receptor (Homo sapiens), …; in the data active = inhibition above about 22%, passing the limit was not always enough;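 note: 0% = cells with DMSO and 100% = wells without cells with DMSO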
Target sequence (P35372 whole entry, looked up): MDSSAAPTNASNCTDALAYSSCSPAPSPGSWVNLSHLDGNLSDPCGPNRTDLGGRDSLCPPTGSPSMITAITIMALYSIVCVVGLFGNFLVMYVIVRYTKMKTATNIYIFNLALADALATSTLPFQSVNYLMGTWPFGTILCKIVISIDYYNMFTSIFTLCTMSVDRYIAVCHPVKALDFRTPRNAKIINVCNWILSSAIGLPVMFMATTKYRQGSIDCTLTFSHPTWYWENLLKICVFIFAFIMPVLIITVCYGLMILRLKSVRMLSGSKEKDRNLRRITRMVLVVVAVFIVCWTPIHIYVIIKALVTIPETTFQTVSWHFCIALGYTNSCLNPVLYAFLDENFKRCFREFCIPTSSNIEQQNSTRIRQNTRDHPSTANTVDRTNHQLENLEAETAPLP
Target sequence (P41143 whole entry, looked up): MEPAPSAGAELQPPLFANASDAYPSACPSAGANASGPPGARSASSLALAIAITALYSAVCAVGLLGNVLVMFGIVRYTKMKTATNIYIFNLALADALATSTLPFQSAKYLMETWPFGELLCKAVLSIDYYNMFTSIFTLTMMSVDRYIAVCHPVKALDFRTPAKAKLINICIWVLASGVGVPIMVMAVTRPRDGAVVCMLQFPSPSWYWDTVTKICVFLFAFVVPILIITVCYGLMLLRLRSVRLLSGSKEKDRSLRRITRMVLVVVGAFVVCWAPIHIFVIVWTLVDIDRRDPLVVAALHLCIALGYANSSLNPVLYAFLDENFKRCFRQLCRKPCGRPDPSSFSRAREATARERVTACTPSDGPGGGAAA
HTR5A inv ctr: HTR5A inverse agonists in luminescence cell assay, primary screen, counter-screen for OPRM1-OPRD1 heterodimer inverse agonist project, full-deck HTS. HTR5A cell line, inverse agonism. inhibition, % at 9.3 µM. 0.083% of 340,000 active. AID 504634, 2011; in the data active = inhibition mostly above about 23%, no sharp cut-off; inactive = mostly below about 18%;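 note: 0% = cells with DMSO and 100% = no-cell wells with DMSO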
HTR5A ag ctr: HTR5A agonists in luminescence cell assay, primary screen, counter-screen for OPRM1-OPRD1 heterodimer agonist project, full-deck HTS; activation, % at 9.3 µM; 5-hydroxytryptamine receptor 5A (Homo sapiens), P47898; cell-based; 0.61% of 340,000 active; in the data active = activation mostly above about 9.5%, no sharp cut-off; inactive = mostly below about 7.6%;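 note: 0% = cells with vehicle only and 100% = reference agonist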
MOR-DOR ag-1: agonists of OPRM1-OPRD1 heterodimerization, primary screen, cell-based, luminescence | Mu-type opioid receptor (Homo sapiens) + Delta-type opioid receptor (Homo sapiens), … | cells | activation, % at 9.3 µM | 0.3% of 340,000 active | AID 504326, 2011;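 note: 0% = vehicle-treated cells and 100% = reference agonist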
MOR-DOR ag-2: OPRM1-OPRD1 heterodimerization promoters, counter-screen for HTR5A agonist project, cell-based, luminescence; U2OS counter-screen cells, complementation luminescence, 3 h; activation, % at 9.3 µM; shares compounds with HTR5A ag ctr; 13% of 800 active
HTR5A ag conf: HTR5A agonists, retest of hits, confirmation, cell-based, luminescence; HTR5A agonist cell assay; shares compounds with HTR5A ag ctr; 17% of 800 active; activation, % at 9.3 µM; in the data active = activation above about 17%;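 note: 0% = cells with vehicle only and 100% = full reference agonist response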
The depositor's hits bear a star; . = not tested or not shown. The list is not random: actives were taken first. Their share in the collection is about 1.1%. Cut-off read from the data, not from the text of the source, unless noted: active = activation above about 18%; inactive = the rest.

SMILES | OPRM1-OPRD1 inv | HTR5A inv ctr | HTR5A ag ctr | MOR-DOR ag-1 | MOR-DOR ag-2 | HTR5A ag conf
O=C(Cc1ccc(Br)cc1)NCCc1ccc(Cl)cc1Cl | -9 | 4 | 16* | 2 | -5 | -4
Cn1c(O)c(N=Nc2nc(-c3ccccc3)cs2)c2ccccc21 | 20 | 12 | -5 | -3 | . | .
O=C(NN=C1CCCCCCC1)c1ccc(F)cc1 | -5 | -3 | 1 | 1 | . | .
CCOC(=O)c1coc(CNC(=O)c2c(C)oc3c2CCCC3)c1 | 0 | -36 | 15 | 0 | . | .
CC(C)(C)C1CCC(=NNS(=O)(=O)c2ccc(Br)cc2)CC1 (stereo unspecified) | -1 | -73 | 21* | 0 | 7 | 4
O=C(NCCS(=O)(=O)N1CCN(c2ccc(F)cc2)CC1)C12CC3CC(CC(C3)C1)C2 | -24 | -2 | 1 | 4 | . | .
COc1cc(CN2CCN(Cc3ccc([N+](=O)[O-])cc3)CC2)c([N+](=O)[O-])cc1OC | -11 | -16 | 15* | 2 | 2 | -1
O=C1OC(c2ccccc2)(c2ccc(O)cc2)c2ccccc21 (stereo unspecified) | -3 | -87 | 22* | 1 | 2 | 12
CCOC(=O)c1cccc(NC(=O)C2CCC(CNc3c(N4CCOCC4)c(=O)c3=O)CC2)c1 (stereo unspecified) | 9 | -57 | 22* | -2 | 1 | 1
Cn1cc(S(=O)(=O)NCc2cccs2)c(=O)n(C)c1=O | 5 | -58 | 19* | -1 | 1 | -1
O=c1[nH]c(C2CCN(S(=O)(=O)c3ccc(C(F)(F)F)cc3)CC2)nc2c1nnn2Cc1ccc(F)cc1 | -1 | -50 | 18* | 0 | 6 | 4
COc1ccc(C2Nc3ccccc3C(=O)N2c2ccccc2)cc1COc1ccccn1 (stereo unspecified) | 9 | 11 | 5 | -2 | . | .
NC(=O)c1ccc(SCC(=O)NC2CCCCC2)c([N+](=O)[O-])c1 | -14 | 8 | 14* | 3 | 2 | 1
CC(C)CN1CCC(=O)N(CCN=[N+]=[N-])CC1 | 15 | -13 | -4 | -3 | . | .
Cc1ccc(C(=O)c2coc3c2C(=O)C(=O)c2ccccc2-3)cc1 | -73 | -33 | 19* | 13 | 7 | 7
O=C(NCc1ccccc1F)c1ccc(S(=O)(=O)N2CCCCCC2)cc1 | 6 | -5 | 2 | -1 | . | .
Nc1nonc1-n1nnc(C(=O)N/N=C/c2ccc(OCc3ccccc3)cc2)c1COc1ccc(F)cc1 | -5 | 13 | 1 | 1 | . | .
Cn1nc(C(=O)NCC2COc3ccccc3O2)c2ccccc2c1=O (stereo unspecified) | 1 | 5 | -2 | 0 | . | .
Cc1noc(C)c1C(=O)OCC(=O)Nc1ccccc1C(=O)NC(C)c1ccccc1 (stereo unspecified) | -7 | -6 | 17* | 1 | 1 | 0
CCn1c(=NC(=O)c2ccco2)sc2cccc(F)c21 | -9 | -62 | 20* | 2 | 3 | -1
Cc1cc(C)c2nc(Nc3nc(-c4ccccc4)cc(=O)[nH]3)nc(C)c2c1 | -2 | 13 | -3 | 0 | . | .
CN(Cc1ccccc1)C(=O)c1ccc(S(=O)(=O)N(C)c2ccccc2)cc1 | -9 | 6 | -5 | 2 | . | .
Cc1ccccc1C(=O)c1cccn1CC(=O)NCc1ccc2c(c1)OCO2 | -7 | -44 | 17* | 1 | 3 | 24*
CCn1c(N2CCN(C(=S)NC)CC2)nc2ccccc21 | 7 | -24 | 24* | -1 | 2 | 2
CCN(CC)c1ccc(NC(=O)c2ccc3c(c2)c(C)c(C)n3C)cc1 | -12 | 14 | -5 | 2 | . | .
SMILES | OPRM1-OPRD1 inv | HTR5A inv ctr | HTR5A ag ctr | MOR-DOR ag-1 | MOR-DOR ag-2 | HTR5A ag conf
CCOc1ccccc1N(CC(=O)NCCSc1ccccn1)S(=O)(=O)c1ccccc1 | 8 | -72 | 25* | -1 | 126* | -3
O=C(Cn1cnc([N+](=O)[O-])c1)c1ccc(Cl)cc1 | 11 | -10 | -2 | -2 | . | .
CSc1cc(-c2ccc(Cl)cc2)[nH]c(=O)c1C#N | 4 | 15 | 17* | -1 | 0 | -2
COc1ccccc1C(=O)COC(=O)Cc1ccccc1F | 8 | 5 | -1 | -2 | . | .
CCN(c1ccccc1)S(=O)(=O)c1ccc(C(=O)NCC(c2cccs2)N(C)C)cc1 (stereo unspecified) | 6 | 6 | -2 | -1 | . | .
CC1CN(c2ccccc2)CCN1C(=O)c1cc(COc2c(F)cccc2F)on1 (stereo unspecified) | 9 | 4 | 14* | -2 | 0 | 87*
O=C(C1CCN(S(=O)(=O)c2ccc3c(c2)OCCO3)CC1)N1CCc2ccccc21 | 1 | -86 | 33* | 0 | 1 | 23*
COc1ccc(C)cc1NC(=O)CSc1nnc(-c2ccc(Br)cc2)o1 | -9 | -17 | 22* | 2 | 2 | 2
CCCCOC(=O)c1nc[nH]c1C(=O)OCCCC | 8 | -16 | 6 | -2 | . | .
CN(CC(=O)Nc1ccc(Cl)c(C(F)(F)F)c1)C(=O)c1ccc2c(c1)NC(=O)CS2 | 2 | -24 | 16* | 0 | -1 | -1
Cc1ccc(S(=O)(=O)c2nc(Nc3ccccc3)sc2Cl)cc1 | -58 | 1 | -1 | 8 | . | .
COc1cc2c(cc1NC(=O)CN1CCN(S(=O)(=O)c3ccc(C)cc3)CC1)oc1ccccc12 | -10 | -32 | 15* | 2 | 218* | 2
COC(=O)c1c(NC(=O)C2COc3ccccc3O2)sc2c1CCN(C(C)=O)C2 (stereo unspecified) | 2 | -2 | 1 | 0 | . | .
COc1ccc(C2(C)CC(=O)NC2=O)cc1 (stereo unspecified) | 11 | 13 | -3 | -2 | . | .
COc1cc(/C=C2\C(=O)N(C)C(=S)N2C)ccc1O | -11 | 7 | -3 | 2 | . | .
Oc1ccc(CNc2ccccc2)c2cccnc12 | -9 | -16 | 3 | 2 | . | .
O=C1C=C(O)C(n2cncn2)C(c2ccc(F)cc2)C1 (stereo unspecified) | -4 | 14 | -5 | 1 | . | .
Cn1c(/C=C/c2ccccc2)nc2ccccc2c1=O | 9 | -14 | 4 | -2 | . | .
Cc1ccc2cccc(OCC(=O)N(C)CC(=O)Nc3ccc(F)cc3)c2n1 | 19 | -41 | 16* | -5 | 1 | 2
Cc1cc(C(=O)COC(=O)C2=COCCO2)c(C)n1-c1cccc(F)c1 | 0 | 9 | 16* | 0 | 1 | 13
CCSc1nnc(NC(=O)c2cccc3ccccc23)s1 | -29 | -16 | 6 | 6 | . | .
COC(=O)c1cc(NS(=O)(=O)c2ccc(N3CCOCC3)c(N)c2)cc(C(=O)OC)c1 | -22 | -52 | 15* | 4 | 5 | -12

High-throughput results: PubChem BioAssay, The Scripps Research Institute Molecular Screening Center
